Consider 40 compounds from PubChem BioAssay (Tox21).

Results filed as inconclusive are left out. The source holds several records for some structures; these can differ, active in one and inactive in another. Unmarked numbers belong to inactive results. Activity calls are given as the source filed them. Calls come from the whole dose curve; as a rule, active = well fitted cell-killing curve with a large enough effect in the repeat runs; inconclusive = weak or mixed curves, or effect the other way; inactive = flat fitted curve, though single readings scatter.
% is set by controls: 0 for no effect and ±100 for the full control effect; potency is the fitted concentration of half-maximal effect.

The assay is described as follows: cAMP Responsive Elements (CRE) small molecule antagonists, cell-based qHTS assay: qHTS cell viability counter screen (AID 2060913). Note: nearly all actives have a fitted effect of over 40% in size. The settings on record: CRE-bla HEK293T viability, CellTiter-Glo luminescence, 5 h; series mostly up to 92.4 µM; viability change, negative = cytotoxic: at the top concentration. A digest of the protocol: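 CRE-bla HEK293T cells (2,000/well, 18 h) given compound plus NKH477 0.25 uM final for 3 h at 37C; viability counter-screen by CellTiter-Glo luminescence in same wells after 30 min.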
(qHTS replaces the single test concentration by a dilution series.)
Consider `C/C=C/CO`, for which the “viability change, negative = cytotoxic” value was -0.843%.
For the compound `CC(=O)N(O)CCCCCNC(=O)CCC(=O)N(O)CCCCCNC(=O)CCC(=O)N(O)CCCCCN`, the “viability change, negative = cytotoxic” value was 1.64% [at 42.5 µM].
On to `CCC(C)(O)CCCC(C)C` (stereo unspecified), for which the Potency entry is “inactive”.
The same measure, in the same setting: the same measure for `CCOC(=O)O[C@H](C)OC(=O)c1ccc2c(c1)cc(C(=O)NC1CCN(C(C)C)CC1)n2Cc1cc(-c2ccc(Cl)s2)on1`: 57.1 µM (active).
Consider `CC1CCCC1`, for which the “viability change, negative = cytotoxic” value is -3.26%.
`CC1(C)S[C@@H]2[C@H](NC(=O)[C@H](N)c3ccccc3)C(=O)N2[C@H]1C(=O)O`: the Potency entry was “inactive”.
For the compound `CN(C)CCN(Cc1ccc(Cl)cc1)c1ccccn1`, the “viability change, negative = cytotoxic” value is -0.282% [at 42.5 µM].
With `Cc1ccccc1S(N)(=O)=O`, the “viability change, negative = cytotoxic” value was -1.42%.
For `O=[Se](O)O`, the Potency is 61.2 µM (active) and the viability change, negative = cytotoxic is 6.01% [at 18.9 µM].
Take `OB(O)O`: the Potency result was “inactive”.
Turning to `COc1ccc(CCN2CCC(Nc3nc4ccccc4n3Cc3ccc(F)cc3)CC2)cc1`, the Potency was 35.1 µM (active).
On to `COc1ccccc1/C=C/C=O`, for which the Potency result was “inactive”.
For the compound `COc1cc(S(=O)(=O)O)c(C)cc1N=Nc1c(O)ccc2cc(S(=O)(=O)O)ccc12`, the “viability change, negative = cytotoxic” value was -1.36%.
For `CCCCCCCC`, the “viability change, negative = cytotoxic” value is 1.27%.
Consider `CC(C)COC(=O)c1ccc(N)cc1`, for which the “viability change, negative = cytotoxic” value is 6.18% [at 42.5 µM].
For `COC(=O)[C@@H]1CC2=CC(=O)CC[C@]2(C)[C@@]23O[C@@H]2C[C@@]2(C)[C@@H](CC[C@@]24CCC(=O)O4)[C@H]13`, the “viability change, negative = cytotoxic” value is 1.48% [at 42.5 µM].
As to `CC/C=C\CCCCCO`, the “viability change, negative = cytotoxic” value was 1.84%.
The same measure, in the same setting: the same measure for `CC1CCCCN1CCCOC(=O)c1ccc(OC2CCCCC2)cc1` (stereo unspecified): -12.6% [at 42.5 µM].
Regarding `FC(F)(F)c1ccc(Cl)cc1Cl`, the “viability change, negative = cytotoxic” value is 2.06%.
For `O=[N+]([O-])c1ccccc1Nc1ccccc1`, the “viability change, negative = cytotoxic” value is 7.11%.
As for `C[C@H]1O[C@@H](O[C@H]2[C@@H](O)C[C@H](O[C@H]3[C@@H](O)C[C@H](O[C@H]4CC[C@@]5(C)[C@H](CC[C@@H]6[C@@H]5C[C@@H](O)[C@]5(C)[C@@H](C7=CC(=O)OC7)CC[C@]65O)C4)O[C@@H]3C)O[C@@H]2C)C[C@H](O)[C@@H]1O`, the Potency is 0.0632 µM (active).
`Nc1nc2ccc([N+](=O)[O-])cc2s1`: the “viability change, negative = cytotoxic” value is 1.08%.
Same read-out and setting: the same measure for `O=C(Nc1cccc(C2=NCCN2)c1)Nc1cccc(C2=NCCN2)c1`: 0.0426% [at 18.9 µM].
The same measure, in the same setting: to `CCCC(=O)CC` belongs -1.24%.
The same measure, in the same setting: to `CCc1cccc2c(CCO)c[nH]c12` belongs 3.07% [at 42.5 µM]; to `CN1C(=O)c2ccc([N+](=O)[O-])cc2C1=O`, 0.116%.
With `CCCCCCCCCCO`, the Potency entry is “inactive”.
Same read-out and setting: to `CC1=CC(=O)CC(C)(C)C1` belongs “inactive”.
For the compound `CCC1(C)CC(=O)NC1=O` (stereo unspecified), the “viability change, negative = cytotoxic” value is 1.56% [at 42.5 µM].
Take `Cc1cc(=O)[nH]c(=S)[nH]1`: the Potency result is “inactive”.
Take `CCCCC(=O)O[C@]1(C(=O)CO)CC[C@H]2[C@@H]3CCC4=CC(=O)CC[C@]4(C)[C@H]3[C@@H](O)C[C@@]21C`: the “viability change, negative = cytotoxic” value is 5.12% [at 42.5 µM].
On the same count and under the same terms, the same measure for `O=Cc1ccc(F)cc1`: 0.587%.
As for `O=S1(=O)OC(c2ccc(O)cc2)(c2ccc(O)cc2)c2ccccc21`, the Potency result was “inactive”.
For `NCCCCCC(=O)O`, the “viability change, negative = cytotoxic” value was -0.307% [at 42.5 µM].
As for `COc1ccc2cccc(CCNC(C)=O)c2c1`, the “viability change, negative = cytotoxic” value was -1.08% [at 42.5 µM].
In the case of `Cc1c(N)cccc1N`, the “viability change, negative = cytotoxic” value was 5.38%.
As for `CC(=O)OC(C)C`, the Potency entry was “inactive”.
Turning to `CN1CCN(C2=Nc3ccccc3Sc3ccc(Cl)cc32)CC1`, the “viability change, negative = cytotoxic” value was 0.118% [at 42.5 µM].
For `C=Cc1ccc(S(=O)(=O)O)cc1`, the “viability change, negative = cytotoxic” value is -12.6%.
For `CCCCC(CC)CN1C(=O)C2C3C=CC(C3)C2C1=O` (stereo unspecified), the “viability change, negative = cytotoxic” value was -11.5%.
